Source: PubChem BioAssay

Columns and labels:
[1] = test system: Botulinum neurotoxin type F light chain protease (Clostridium botulinum); assay: Clostridium botulinum type F light chain protease inhibitors, microsphere substrate cleavage, validation (AID 588459); conditions: multiplex microsphere protease substrate cleavage assay, flow cytometry; at 10 µM; stronger effect = higher value
[2] = target: Botulinum neurotoxin type A (Clostridium botulinum) (UniProt P0DPI0); assay: BoNT/A light chain protease inhibitors, biochemical, multiplex microsphere flow cytometry, validation set (AID 588460); conditions: at 10 µM, stronger effect = higher value
Sequence of Botulinum neurotoxin type A (Clostridium botulinum) (P0DPI0 whole entry, looked up): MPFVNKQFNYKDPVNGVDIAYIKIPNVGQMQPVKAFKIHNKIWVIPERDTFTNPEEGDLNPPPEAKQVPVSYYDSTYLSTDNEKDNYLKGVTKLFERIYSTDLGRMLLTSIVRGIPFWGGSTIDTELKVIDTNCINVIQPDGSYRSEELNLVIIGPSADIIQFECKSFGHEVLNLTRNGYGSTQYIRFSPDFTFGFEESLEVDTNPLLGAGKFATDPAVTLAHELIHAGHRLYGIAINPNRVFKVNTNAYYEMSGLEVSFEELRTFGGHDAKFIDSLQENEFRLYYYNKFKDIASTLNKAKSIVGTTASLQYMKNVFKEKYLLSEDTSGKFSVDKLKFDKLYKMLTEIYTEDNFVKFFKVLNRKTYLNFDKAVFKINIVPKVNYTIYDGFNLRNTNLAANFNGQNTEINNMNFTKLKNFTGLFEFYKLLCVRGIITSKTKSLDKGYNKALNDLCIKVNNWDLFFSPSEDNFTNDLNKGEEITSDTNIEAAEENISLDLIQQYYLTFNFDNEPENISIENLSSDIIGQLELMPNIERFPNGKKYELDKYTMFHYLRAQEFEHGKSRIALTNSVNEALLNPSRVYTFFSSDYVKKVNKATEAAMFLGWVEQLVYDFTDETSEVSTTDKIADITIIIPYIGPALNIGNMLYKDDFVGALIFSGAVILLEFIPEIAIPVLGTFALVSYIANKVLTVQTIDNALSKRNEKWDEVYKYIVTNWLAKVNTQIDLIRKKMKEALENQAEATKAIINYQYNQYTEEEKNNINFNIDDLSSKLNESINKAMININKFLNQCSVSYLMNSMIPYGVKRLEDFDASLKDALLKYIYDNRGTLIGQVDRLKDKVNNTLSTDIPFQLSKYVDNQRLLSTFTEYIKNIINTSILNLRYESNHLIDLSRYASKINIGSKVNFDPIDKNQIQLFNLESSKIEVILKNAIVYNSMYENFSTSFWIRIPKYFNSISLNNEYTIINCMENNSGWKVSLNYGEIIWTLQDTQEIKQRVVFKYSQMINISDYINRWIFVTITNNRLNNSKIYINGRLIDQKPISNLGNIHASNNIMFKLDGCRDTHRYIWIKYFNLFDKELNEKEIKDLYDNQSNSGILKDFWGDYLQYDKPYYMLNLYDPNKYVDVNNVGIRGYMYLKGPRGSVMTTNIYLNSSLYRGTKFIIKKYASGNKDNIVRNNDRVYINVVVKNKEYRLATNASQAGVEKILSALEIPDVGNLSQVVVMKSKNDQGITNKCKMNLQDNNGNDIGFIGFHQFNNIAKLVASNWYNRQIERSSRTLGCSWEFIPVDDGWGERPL

[3] = target: Lethal factor (Bacillus anthracis) (UniProt P15917); assay: Bacillus anthracis lethal factor inhibition, microsphere flow cytometry protease assay, validation at 10 µM (AID 588461); conditions: multiplex microsphere protease cleavage assay, stronger effect = higher value
Sequence of Lethal factor (Bacillus anthracis) (P15917 whole entry, looked up): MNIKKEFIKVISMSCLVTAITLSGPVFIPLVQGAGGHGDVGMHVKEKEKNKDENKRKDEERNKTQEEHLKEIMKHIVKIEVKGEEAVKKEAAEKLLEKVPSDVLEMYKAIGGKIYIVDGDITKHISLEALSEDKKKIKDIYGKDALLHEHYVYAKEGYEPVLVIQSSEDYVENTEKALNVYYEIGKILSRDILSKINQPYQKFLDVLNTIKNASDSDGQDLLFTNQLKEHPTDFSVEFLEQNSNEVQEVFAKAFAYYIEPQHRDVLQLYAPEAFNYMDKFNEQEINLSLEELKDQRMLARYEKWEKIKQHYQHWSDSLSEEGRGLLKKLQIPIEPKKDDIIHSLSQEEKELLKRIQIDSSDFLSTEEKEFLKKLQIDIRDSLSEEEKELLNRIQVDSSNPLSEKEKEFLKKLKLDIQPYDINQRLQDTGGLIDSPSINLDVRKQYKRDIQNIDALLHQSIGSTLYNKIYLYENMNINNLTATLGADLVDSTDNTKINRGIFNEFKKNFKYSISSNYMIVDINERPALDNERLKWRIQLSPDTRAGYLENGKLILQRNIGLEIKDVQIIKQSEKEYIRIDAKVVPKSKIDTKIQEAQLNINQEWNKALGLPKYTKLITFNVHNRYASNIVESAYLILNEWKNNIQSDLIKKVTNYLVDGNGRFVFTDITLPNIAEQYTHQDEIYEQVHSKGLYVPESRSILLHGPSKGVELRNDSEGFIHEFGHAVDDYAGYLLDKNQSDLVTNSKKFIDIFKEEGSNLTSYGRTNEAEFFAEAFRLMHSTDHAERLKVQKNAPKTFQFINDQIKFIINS

Measured: inhibition

Cc1ccccc1N1C(N)=NC(N)=NC1(C)C
inactive: [1] -1.5% | [2] -0.8% | [3] 6.8%

CC(C)(C)C(=O)N1CCCC1C(=O)O (stereo not given)
inactive: [1] -1% | [2] -1.2% | [3] -0.9%

CC(=O)Oc1ccc2c(=O)c(Oc3ccccc3[N+](=O)[O-])coc2c1
inactive: [1] 0.2% | [2] -1.2% | [3] -6.2%

CCNC(=S)N1CCN(CCN2C(=O)c3cccc4cccc(c34)C2=O)CC1
inactive: [1] 5.8% | [2] 3.7% | [3] 10.2%

COc1ccc(C2=NOC(COc3ccc4c(C)cc(=O)oc4c3)C2)c(OC)c1 (stereo not given)
inactive: [1] -0.4% | [2] 1.7% | [3] 0%

Cc1c(O)c(=O)ccn1C
inactive: [1] 3.3% | [2] -1% | [3] 0.9%

O=c1nc2cccc3c2=c(/c1=C(\O)c1ccccc1)c1ccccc1c3=O
inactive: [1] 3.2% | [2] 0.6% | [3] -0.8%

COc1ccc(C(=O)Oc2ccc3c(C)cc(=O)oc3c2C(C)=O)cc1
inactive: [1] 0.7% | [2] -0.3% | [3] 3%

CCOc1ccc2[nH]c3c(=O)n(CCc4ccc(OC)cc4)cnc3c2c1
inactive: [1] 1.7% | [2] 2% | [3] 0.2%

C/C=C(/C(=C/C)c1ccc(O)cc1)c1ccc(O)cc1
inactive: [1] -1.2% | [2] -0.3% | [3] 3.5%

COc1ccc(CCCC(=O)O)c(C)c1
inactive: [1] -0.2% | [2] 0.1% | [3] 6.1%

COc1ccc2[nH]cc(C3N4CC5(C)CN3CC(C)(C4)C5=O)c2c1 (stereo not given)
inactive: [1] 3% | [2] -0.2% | [3] 4.1%

Cc1coc2cc3oc(=O)c(CCC(=O)O)c(C)c3cc12
inactive: [1] 3.6% | [2] -2% | [3] -2.2%

NS(=O)(=O)c1cc2c(cc1Cl)NC(C(Cl)Cl)NS2(=O)=O (stereo not given)
inactive: [1] -0.3% | [2] 0.1% | [3] -3%

CC(C)(C)[C@]1(O)CCN2C[C@H]3c4ccccc4CCc4cccc(c43)[C@@H]2C1
inactive: [1] -2.1% | [2] 0% | [3] -2.4%
